Compound activity (PubChem BioAssay)
PAX8 inh HTS: lowers PAX8-driven luciferase in RMG-I cells | RMG-I TPO-luciferase reporter, SteadyGlo, 24 h | inhibition, % at 12.6 µM | 1.2% of 360,000 active | AID 652154;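 active = mean replicate inhibition at least 60% with every replicate also reaching 60%; inconclusive = only one of the two criteria is met; inactive = mean below 60% and not all replicates reaching 60%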;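 also: luciferase light reporting Pax8 driven TPO promoter activity; plate controls were median of neutral control wells for no effect and mitoxantrone controls for full effect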
EWS-Fli inh: blocks EWS/Fli oncoprotein-driven transcription | A673 NR0B1-luciferase reporter, viability-normalised | inhibition, % at 12.6 µM | AID 651661 | 0.67% of 350,000 active;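 active = mean inhibition of at least 50% after viability correction, with every replicate also passing that limit; inconclusive = mean reaches 50% but only one of two replicates passes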;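 also: firefly luciferase signal divided by Alamar Blue viability fluorescence both relative to DMSO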
EBV LMP1 NFkB: reduces LMP1-driven NF-kappaB luciferase signal. 0.69% of 350,000 active. inhibition, % at 12.5 µM. LMP1-induced NF-kappaB luciferase reporter cells, luminescence. AID 504558; in the data active = inhibition above about 41%; inconclusive = no clear call, values can overlap the other calls;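 also: 0% = neutral control wells and 100% = reference inhibitor control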
PGC1a acetyl inh: lowers PGC1a acetylation signal in U2OS cells | AlphaScreen anti-acetyl-lysine; with virally co-expressed GCN5 acetyltransferase | inhibition, % at 15.6 µM | 0.17% of 350,000 active;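 active = every replicate shows inhibition of at least 40%; inconclusive = mean inhibition at least 40% but some replicate below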;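 also: 0% = neutral control wells and 100% = positive control wells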
LGR2 antag: blocks bursicon-induced cAMP signaling via Drosophila LGR2. HEK293 LGR2, CRE-luciferase, bursicon-stimulated, 4 h. inhibition, % at 9.99 µM. 0.35% of 380,000 active. AID 720647;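 active = drop in luminescence signal, shown as inhibition above about 50% in the replicate tests, limit read from the data, passing the limit was not always enough; inconclusive = probably only some replicates passing the limit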;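 also: agonist challenge used bursicon conditioned medium at about half maximal strength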
MITF TRPM1 inh: inhibitors of MITF-driven TRPM1 promoter in melanoma cells | SK-MEL-5 TRPM1 promoter luciferase, 24 h | inhibition, % at 12.5 µM | 0.83% of 330,000 active | AID 488899;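 active = mean inhibition across replicates of 60% or more, whatever share of single replicates reaches that level; inconclusive = some that reach 60%, reason not given; inactive = mean inhibition across replicates below 60%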
Starred values were filed as active, the others as inactive; ? = inconclusive; . = no result shown; ! = repeats disagree. A selection: hits, their analogues and other compounds. The true share with any hit is near 2.2%.

SMILES	PAX8 inh HTS	EWS-Fli inh	EBV LMP1 NFkB	PGC1a acetyl inh	LGR2 antag	MITF TRPM1 inh
CCCOc1ccc(N)cc1N	.	.	54*	10	.	42
O=C(Nc1ccc([N+](=O)[O-])cc1Cl)c1cc(Cl)ccc1O	-215	9	80*	-5	-107	74*
CCN(CC)CCN(C(=O)c1ccc(S(=O)(=O)N(C)C2CCCCC2)cc1)c1nc2c(C)cccc2s1	21	.	15	.	-4	11
Cc1ccc(OCC(=O)NC(=S)Nc2ccccn2)c(Br)c1	-196	52*	21	5	71*	23
COc1ccc(-c2cnc3c(NC=O)cc(-c4ccc(F)cc4)cn23)cc1OC	69*	34	.	-14	-26	.
CC(C)CC1NC(=S)N(C2CCCCC2)C1=O (centres undefined)	.	.	-5	12	.	3
Cc1[nH]n(-c2ccccc2)c(=O)c1/C=N/NC(=O)c1cccc(F)c1	6	-17	39	.	-5	1
CS(=O)(=O)c1ccc(C(=O)OCC(=O)NC23CC4CC(CC(C4)C2)C3)cc1[N+](=O)[O-]	53	.	-6	5	-3	45
O=C(O)/C=C/c1cnc2ccccc2n1	9	8	-9	.	5	2
CS(=O)(=O)Nc1ccc2c(c1)[C@@H]1C[C@@H](CC(=O)N3CCc4ccccc4C3)O[C@H](CO)[C@@H]1O2	-9	-5	.	6	-29	.
C[C@@H]1CN([C@H](C)CO)C(=O)c2cc(C3=CCCC3)cnc2O[C@@H]1CN(C)C(=O)CN1CCOCC1	-10	-44	.	4	1	.
c1ccc2c(NCCc3c[nH]c4ccccc34)c3ccccc3nc2c1	-15	44	-56	.	18	88*
CCSc1nsc(NC(=O)Nc2cccc(F)c2)n1	90*	-25	25	-10	-1	43
Clc1ccc(Nc2nnc(-c3ccc4c(c3)OCO4)o2)cc1	-108	-95	.	.	-50	.
CCCCCCC[C@@H](C/C=C/CCC(=O)N(C)C/C(=C/Cl)C/C(=C\C(=O)N1CC(OC)=CC1=O)OC)OC	50	-4	-406	33	-1	75*
C[C@@H]1CN([C@@H](C)CO)C(=O)c2cccc(NS(=O)(=O)c3ccc(F)cc3)c2O[C@@H]1CN(C)Cc1ccc(-c2ccccc2)cc1	75*	22	.	-9	16	.
C[C@H](CO)N1C[C@H](C)[C@H](CN(C)C(=O)Nc2ccccc2)Oc2ccc(NC(=O)Cc3ccccc3)cc2CC1=O	-1	-6	.	-1	2	.
COc1ccc(CN(C)C[C@H]2Oc3ccc(NC(=O)Nc4ccc5c(c4)OCO5)cc3CC(=O)N([C@H](C)CO)C[C@H]2C)cc1	103*	-15	.	-9	-2	.
Cc1cccc(CS(=O)(=O)c2nnc([C@H](Cc3ccccc3)NC(=O)OC(C)(C)C)o2)c1	.	.	-28	60*	.	75*
O=C(C[C@@H]1C[C@@H]2c3cc(NS(=O)(=O)c4ccc(F)cc4)ccc3O[C@@H]2[C@H](CO)O1)NCCN1CCCCC1	-6	-6	.	4	-1	.
C=CCN1C(c2ccccc2)=CS/C1=C(\C#N)c1nnc2n1CCCCC2	.	.	-14	-7	.	6
CCC(=O)Nc1ccc(C(=O)Cn2ncc(Cl)c(Cl)c2=O)cc1	78*	0	-75	-265	9	?
COc1cccc(CNc2nc3cc(-c4ccc(OC)c(OC)c4)sc3c(=O)n2C)c1	12	11	.	1	3	.
O=C(Oc1ccccc1C(=O)Nc1ccccc1)c1ccccc1Br	-19	53*	10	1	.	-4
Cc1ccc(S(=O)(=O)Nc2ccc3c(c2)C(=O)N([C@@H](C)CO)C[C@H](C)[C@H](CN(C)C(=O)Nc2cccc4ccccc24)OCCCC[C@@H](C)O3)cc1	35	3	.	-2	15	.
COc1ccc(C)cc1NS(=O)(=O)c1ccc(-c2cnc(C3CC3)o2)cc1	99*	42	15	-6	-14	68*
C[C@@H]1CN([C@H](C)CO)C(=O)c2cc(C#CC3(O)CCCC3)cnc2O[C@H]1CN(C)C(=O)C1CC1	.	2	.	8	-2	.
